Laboratory results taken from PubChem BioAssay AID488839 (Broad Institute, 2010).
About 35 (0.01%) of roughly 330,000 compounds were called active.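 Rule for the calls: active = highest replicate inhibition of at least 50% and at least 75% of replicates reaching 50%; inconclusive = only one of the two criteria met; inactive = both criteria failed.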 Only a sample is shown.

What follows are molecules tested against Cyclin-dependent kinase 5 (Homo sapiens) + Cyclin-dependent kinase 5 activator 1 (Homo sapiens) (UniProt Q00535+Q15078) (assay: CDK5/p35 phosphotransfer blockade – biochemical, single concentration, primary screen (AID 488839;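 note: plate controls were DMSO neutral control for no effect and GW8510 at 10 µM for full effect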)). Details: Recombinant CDK5/p35, ADP-Glo luminescence, 60 min; at 10 µM; stronger effect = higher value.
Cyclin-dependent kinase 5 (Homo sapiens) + Cyclin-dependent kinase 5 activator 1 (Homo sapiens), sequence (Q00535 whole entry, looked up): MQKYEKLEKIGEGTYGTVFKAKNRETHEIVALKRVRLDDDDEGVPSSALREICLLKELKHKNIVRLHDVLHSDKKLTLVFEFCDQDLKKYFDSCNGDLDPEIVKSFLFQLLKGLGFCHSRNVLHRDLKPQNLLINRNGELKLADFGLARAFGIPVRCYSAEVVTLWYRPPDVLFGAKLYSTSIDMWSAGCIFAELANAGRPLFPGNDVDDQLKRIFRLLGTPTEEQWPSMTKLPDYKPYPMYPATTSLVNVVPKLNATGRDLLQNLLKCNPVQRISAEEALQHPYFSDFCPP
Cyclin-dependent kinase 5 (Homo sapiens) + Cyclin-dependent kinase 5 activator 1 (Homo sapiens), sequence (Q15078 whole entry, looked up): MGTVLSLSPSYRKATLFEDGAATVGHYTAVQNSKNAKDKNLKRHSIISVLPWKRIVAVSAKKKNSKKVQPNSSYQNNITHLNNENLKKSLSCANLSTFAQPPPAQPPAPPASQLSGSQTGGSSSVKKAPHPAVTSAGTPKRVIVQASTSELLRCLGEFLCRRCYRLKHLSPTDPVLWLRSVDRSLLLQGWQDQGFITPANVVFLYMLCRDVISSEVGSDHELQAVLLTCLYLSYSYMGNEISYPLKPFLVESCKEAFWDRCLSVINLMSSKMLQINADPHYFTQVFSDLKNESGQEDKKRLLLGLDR

inhibition, inactive:
COc1ccc(-c2csc3nc(-c4ccccc4F)oc(=O)c23)cc1OC -0.745%
CCCN1CNC(=S)N(CCc2ccccc2)C1 0.897%
OCc1n[nH]c(CO)n1 -0.355%
CC(C)COC(=O)n1c(=O)oc2ccc(S(=O)(=O)N3CCCCC3)cc21 -6.42%
COc1ccc(NC(=O)CC2C(=O)NC3CCCCC3N2C(=O)c2ccc(F)cc2)cc1 (stereo not given) 0.318%
CN(CC(=O)Nc1ccc(F)cc1)CC(=O)N1CCCCC1 1.08%
Cc1coc2c(O)cc3c(c12)OC1(N2CCCCC2)C(=O)NCCCC31 (stereo not given) -0.717%
CCCCN1C(=O)C(C)=C(C)C1OCCc1ccc(OC)c(OC)c1 (stereo not given) 1.7%
N/C(=N\OC(=O)Nc1ccccc1)c1ccno1 -1.08%
Cc1c2cnn(-c3ccccc3)c(=O)c2c(C)n1CCCC(=O)N1CCN(C)CC1 0.518%
COc1ccccc1NC(=O)CSc1nnc(-c2ccoc2C)n1CCc1ccccc1 -0.569%
COc1ccccc1NC(=O)c1ccc(N2CC3CC(C2)c2cccc(=O)n2C3)c(NC(=O)c2cccnc2)c1 (stereo not given) -1.98%
CC1C(C)N(C(=O)CCl)c2ccccc2N1C(=O)CCl (stereo not given) 1.01%
C[C@H](NC(=O)C1CC(=O)N(c2ccc3c(c2)OCO3)C1)C(=O)NCc1ccco1 (stereo not given in full) -0.436%
CCc1n[nH]c(=S)n1/N=C/c1c[nH]c2ccc(Br)cc12 2.39%
COC(=O)Cc1ccc(OCC(=O)NC2CCCC2)cc1 0.995%
O=C(Nc1c2c(nn1-c1ccc(F)cc1)CS(=O)C2)C12CC3CC(CC(C3)C1)C2 (stereo not given) -0.258%
Cc1cccc(C(=O)NCc2nnc(SC(C)C(=O)Nc3nnc(C)s3)n2C)c1 (stereo not given) 1.14%
COc1ccc(Cl)cc1NC(=O)COC(=O)C(CC(C)C)N1C(=O)C2CC=CCC2C1=O (stereo not given) -0.94%
CCOC(=O)c1ccc2[nH]c(C)c(CN3CCN(C)CC3)c(=O)c2c1 -4.67%
COc1ccc(OC)c(NC(=O)CN(Cc2ccc(Cl)cc2)S(C)(=O)=O)c1 0.423%
O=C(CSc1nnc(SCc2ccc(Cl)cc2)s1)N/N=C/c1ccccc1Cl -1.05%
O=S(=O)(NCCSc1ccccn1)c1ccc(Cl)cc1 0.39%
O=C(C1CCN(C2CCN(Cc3ccc4cc(F)ccc4n3)CC2)CC1)N1CCCC1 0.175%
COc1ccc(C(=O)Cn2nnc(-c3ccc(N4CCOCC4)cc3)n2)cc1OC -3.2%
